The record followed here is PubChem BioAssay AID837 (The Scripps Research Institute Molecular Screening Center, 2007).

The source made the active and inactive calls.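 How the source made its calls: active means relative FRET score above 0.01, or acceptor fluorescence over 30% below the sample-well median; inactive means the rest.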

For the assay, the target named is Protein Rev (Human immunodeficiency virus type 1 group M subtype B (isolate WMJ22)) (UniProt P05866). The experiment in a line: disruptors of Rev peptide-RRE RNA complex – biochemical, FRET, acceptor and relative FRET calls, confirmation (AID 837).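 Further: relative FRET combines rise in Cy5 acceptor with fall in fluorescein donor.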 As to conditions: Fl-Rev peptide / Cy5-RRE RNA FRET, 1536-well; at 8 µM.
Sequence of Protein Rev (Human immunodeficiency virus type 1 group M subtype B (isolate WMJ22)) (P05866 whole entry, looked up): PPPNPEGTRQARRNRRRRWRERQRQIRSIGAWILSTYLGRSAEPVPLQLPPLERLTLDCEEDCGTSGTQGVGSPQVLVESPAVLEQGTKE

Take `Cc1nc(Nc2ccc(F)cc2)[nH]c(=O)c1CCC(C)C`: the compound was classed as inactive. Next, `OC(COc1ccc(C2C=CCC2)cc1)CN1CCCCC1` (stereo unspecified): “inactive”. Next, `CCOC(=O)Cn1c(=N)n(CCOc2ccc(OC)cc2)c2ccccc21`: “inactive”. Take `COc1ccc(Nc2nc(N)nc(CN(C)C3CCCCC3)n2)cc1`: the call was active. Next, `Cc1cccc(NC2=NC3(CCCCC3)N=C(N)N2)c1C`: “inactive”. With `CN(C)CCNCc1ccccc1OC1CCCC1`, the result was inactive. For `CCOC(=O)Cn1c(=N)n(Cc2ccccc2)c2ccccc21` the value was “inactive”. Next, `CCOC(=O)CSc1ccc(S(=O)(=O)N(C)C2CCCCC2)cc1[N+](=O)[O-]`: “inactive”. For `Nc1nc(Nc2ccccc2)nc2ccccc12` the value was “inactive”; for `Cc1ccc(C2NC(=O)c3c(sc4c3CCN(C)C4)N2)s1` (stereo unspecified), “inactive”; for `O=c1nc(N2CCCC2)nc(Nc2ccccc2)[nH]1`, “inactive”. On to `O=c1[nH]c(Nc2ccc(F)cc2)cc2ccccc12`, for which the compound was classed as inactive. Next, `COc1ccc(C(=O)c2coc3ccc(O)c(CN4CCCC4)c23)cc1`: “inactive”; `CC1=NN(c2ccccc2)C(=O)C1N=Nc1ccc(N)cc1` (stereo unspecified): “active; fluoresces like the acceptor”. For `CC(C)C(C(=O)O)N1C(=O)/C(=C/C=C/c2ccco2)SC1=S` (stereo unspecified) the value was “inactive; quenches the donor”. For the compound `O=C(Nc1nccs1)c1cc2c(s1)-c1ccccc1OC2`, the result was inactive. For `CCN(N=Nc1cccc([N+](=O)[O-])c1)c1cccc([N+](=O)[O-])c1` the value was “inactive”. Regarding `CCCCOc1ccc(NC2=NC3(CCCCC3)N=C(N)N2)cc1`, the call was inactive. Next, `CCN1CCCC1CNC(=O)c1c(O)c2c([nH]c1=O)CCCC2` (stereo unspecified): “inactive”; `CCOc1ccc2nc3ccc4[nH]onc4c3c2c1`: “inactive”; `OC(CNC1CCCC1)COc1c(F)cc(Br)cc1F` (stereo unspecified): “inactive”.
